Experimental findings from PubChem BioAssay (NCI) are described below.

Experiment in all cases: NCI-60 one-dose screen, 48 h (100 = growth as untreated, 0 = no growth, -100 = all killed)
Common to all, as to conditions: 10 µM

For test [1], the system named is SR leukemia.
The subject of test [2] is RPMI-8226 leukemia.
In test [3] the test system is OVCAR-8 ovarian.
Test [4] concerns OVCAR-5 ovarian.
The test system of test [5] is OVCAR-4 ovarian.
For test [6], the system named is SK-OV-3 ovarian.
Test [7] concerns IGROV1 ovarian.
Test [8] has as its system OVCAR-3 ovarian.
For test [9], the system named is NCI/ADR-RES ovarian.
In test [10] the test system is T-47D breast.
Test [11] concerns BT-549 breast.
The test system of test [12] is MDA-MB-435 melanoma.
Test [13] has as its system SW-620 colon.
Test [14] relates to MCF7 breast.
In test [15] the test system is HCT-116 colon.
In test [16] the test system is KM12 colon.
For test [17], the system named is HCC-2998 colon.
Test [18] has as its system HS 578T breast.

This is part of a sample that, as a whole, favours compounds with a hit. Of some 83,000 tested, about 20% had one in any assay.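 Testing used 96-well plates and a 48-hour single-concentration exposure. Example: -40 means 40% of the starting cells died.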 Values without a mark were called inactive. Active and inactive are the calls of the source. How the source made its calls: active means growth percent below 10; inactive means the rest.

On to `CCOc1nc(-c2ccccc2)cc2c(O)c(C(=O)NCCCO)[nH]c(=O)c12`, for which the growth in [1] was 141%; in test [2], 51.2%; in [3], 108%; in test [4] it was 92.4%; in [5], 103%; in [6], 84.6%. For the same compound, the growth in test [7] is 57.6%; in [8], 93.1%; in test [9], 113%; in test [10] it was 97.4%; in test [11], 97.6%; in [12], 94.9%. Besides, the growth in [13] was 96.4%; in test [14], 90.3%; in test [15] it was 98.9%; in test [16] it was 99.1%.
`COc1cc(CSc2nc3ccc(C)cc3c(=O)n2-c2ccccc2)cc(OC)c1OC`: the growth was 20.3% in test [1]; 54.9% in test [2]; 52.9% in test [3]; 46.4% in test [4]; 57.2% in test [5]; 13.6% in test [6]. The growth was 33.2% in test [7]; -1.43% (active) in [8]; 17.8% in test [9]; 28.2% in test [10]; 19.6% in test [11]; -20% (active) in [12]. Also, the growth in [13] was 29.7%; in [14] it was 19.9%; in test [15] it was 26.6%; in test [17], 49.7%; in test [16] it was 25.3%.
On to `CCN(CCCNC(=O)Cc1cc(=O)oc2cc(N(C)C)ccc12)CCNc1ccnc2cc(Cl)ccc12`, for which the growth is 1.46% (active) in test [1]; 54.7% in [2]; 83.9% in [3]; 109% in [4]; 81.7% in test [5]; 116% in test [6]. In addition, the growth in [7] was 94%; in test [8], 106%; in test [18], 98.3%; in test [9], 109%; in test [10], 123%; in [12], 46.7%. In addition, the growth in [13] was 74.9%; in test [14], 66%; in test [15] it was 53.3%; in test [17], 79.5%; in test [16], 92.7%.
Regarding `CN1/C(=C\C(I)C(I)C2=[N+](C)c3ccccc3C2(C)C)C(C)(C)c2ccccc21` (configuration not stated), the growth is 8.27% (active) in test [1]; -10.4% (active) in [2]; 7.15% (active) in [3]; 24.9% in test [4]; 21.6% in [5]; -8.39% (active) in test [6]. In addition, the growth is 25% in [7]; 13.3% in test [8]; 73% in test [9]; -0.299% (active) in test [10]; 13.3% in test [11]; 11.8% in [12]. Further, the growth was 16.1% in [13]; 4.83% (active) in [14]; 9.19% (active) in test [15]; 12.6% in [17]; 13.2% in test [16].
As to `Cn1c(=O)c2[nH]c(C(O)c3ccc(Cl)cc3)nc2n(C)c1=O` (configuration not stated), the growth in test [1] was 104%; in test [2], 90.6%; in [3], 97.8%; in [4] it was 99.6%; in [5], 91.3%; in test [6], 101%. Moreover, the growth is 111% in test [7]; 109% in test [8]; 97.9% in test [9]; 101% in [10]; 93.6% in [11]; 101% in test [12]. The growth was 89.5% in [13]; 96.6% in test [14]; 95% in test [15]; 97.8% in [17]; 97.3% in test [16].
With `Clc1ccc(-c2nc(-c3cccs3)cn3ccnc23)cc1`, the growth in test [1] was 59.5%; in test [2], 64.7%; in test [3], 81%; in test [4], 108%; in [5] it was 64.6%; in test [6], 50.2%. Moreover, the growth is 60.9% in test [7]; 72.6% in test [8]; 87% in test [18]; 55.5% in test [9]; 16.3% in test [10]; 23.2% in [12]. Besides, the growth in test [13] is 57.3%; in test [14], 19.1%; in test [15], 68%; in test [17], 47.8%; in test [16], 50.5%.
`O=C(OCC1OC(n2cc(C(F)(F)F)c(=O)[nH]c2=O)CC1OC(=O)c1ccc([N+](=O)[O-])cc1)c1ccc([N+](=O)[O-])cc1` (configuration not stated): the growth in test [1] is 60.4%; in test [2], 71.9%; in test [3], 66.8%; in test [4] it was 82.9%; in test [5], 88.2%; in test [6] it was 63.1%. Further, the growth in [7] is 82.3%; in test [8], 74.1%; in test [9], 88.7%; in [10], 74.4%; in [11] it was 60.1%; in [12] it was 50.6%. Also, the growth in test [13] is 65.6%; in [14], 33.6%; in test [15], 72.7%; in [17], 51.5%; in [16], 72.2%.
With `Cc1ccc(S(=O)(=O)Oc2ccccc2-c2ccccc2)cc1`, the growth was 8.73% (active) in [1]; 34.4% in test [2]; 41.6% in test [3]; 63.6% in [4]; 60.7% in [5]; 23% in test [6]. Moreover, the growth in test [7] is 35.6%; in test [8], -28.1% (active); in test [9] it was -7.58% (active); in test [10], 37.1%; in test [11] it was 44.3%; in test [12], -41.5% (active). Also, the growth is 20.8% in [13]; 15.9% in test [14]; 14.6% in [15]; 46.3% in test [17]; 15.6% in test [16].
As for `C=CCc1cc(Nc2c3ccc(Cl)cc3nc3ccc(OC)cc23)cc(CN(CC)CC)c1O`, the growth in [1] was -20.4% (active); in test [2], -25.7% (active); in test [3], 8.73% (active); in [4], 47.5%; in test [5], 9.26% (active); in [6], 1.21% (active). For the same compound, the growth in test [7] is 25.5%; in test [8], 6.47% (active); in [9], 43.9%; in test [10] it was 0.233% (active); in [11], 10.9%; in test [12], 15.5%. In addition, the growth was 15.9% in [13]; 3.42% (active) in test [14]; 5.97% (active) in test [15]; 24.2% in test [17]; 11.7% in test [16].
